Reference: PubChem BioAssay (EPA / NIEHS)
The source made the active and inactive calls. How the source made its calls: active means hit-call score of the fitted dose curve at least 0.9, where 1 is the maximum; inactive means score below 0.9.

These compounds were tested on Apolipoprotein A-V (APOA5) gene, APOA5 (gene 116519) (assay: LTEA_HepaRG_APOA5: Life Technologies and Expression Analysis (LTEA) Assay for Apolipoprotein A-V (APOA5) gene using HepaRG (AID 2283474)). Settings: mRNA level, 48 h; actives raise or lower the signal.
Method: LTEA_HepaRG is a cell based, multiplexed-readout assay that uses HepaRG, a human liver cell line, with measurements taken at 48 hours after chemical dosing on a 96-well plate.LTEA_HepaRG_APOA5 is one of 102 assay component(s) measured in the LTEA HepaRG cell culture assay. It is a marker of Steatosis.Data from the assay component LTEA_HepaRG_APOA5 was analyzed into 1 endpoint. This assay endpoint, LTEA_HepaRG_APOA5, was analyzed with bidirectional fitting relative to DMSO as the negative control and baseline of activity. Using a type of inducible reporter, measures of mRNA induction for gain or loss-of-signal activity can be used to understand regulation of transcription factor activity. To generalize the intended target to other relatable targets, this assay endpoint is annotated to the apolipoprotein intended target family, where the subfamily is Steatosis.
A total of 1060 chemcials from the ToxCast library were tested in eight-point concentration-response experiments. Cell culture and cytotoxicity assays were conducted at Thermo Fisher Scientific's Custom Services facility (Madison, WI). A single lot of human HepaRG cells (Thermo Fisher Scientific, Frederick, MD) was used for the cell culture experiments. 96-well format collagen type I coated plates of human HepaRG cells were prepared using established methods. Briefly, cryopreserved HepaRG cells were thawed, plated at a density of approximately 100,000 cells/well in HepaRG Thaw, Plate, and General Purpose media (HPRG770, Thermo Fisher Scientific), and incubated for 48 hours. 0.5% DMSO was selected as vehicle control to balance the requisite need of DMSO in HepaRG cultures to maintain differentiation (for example, baseline metabolism, proportions of hepatocytes vs. cholangiocytes), while enabling further hepatic receptor pathway activation (for example, PXR and CAR) in response to chemical exposure. 48 hours after plating, the culture medium was replaced with HepaRG Serum-Free Incudtion Media. Cells were exposed to each test chemical in duplicate and maintained in CO2 incubators for another 48 hours. Chemical plates were thawed to room temperature and 200x concentrations of treatment groups were prepared. 8-point conentration-reponse curves were made with the highest exposure at 100 uM, followed by half-log dilutions, all in 0.5% DMSO. Each test plate contained variouse controls, induction positive controls (1mM phenobarbital), cytotoxicity positive controls ([…] aflatoxin B1), vehicle controls (0.5% DMSO), and total lysis controls (0.5% DMSO). Cell morphology images were taken using an Essen IncuCyte FLR automated microscope, with six 96-well plates imaged in about 24 minutes. Images were captured and exported and JPEG files. Spent culture media was transfered to black-well plates for the LDH assay, and remaining media was sorted at -80 C for later use. Cells were treated with RLT buffer and frozen until shipped for gene expression analysis. Total RNA was isolated from the cell suspension in 75 uL of Buffer RLT (Qiagen, Germantown, MD 20874) by Quintiles/Expression Analysis (Durham, NC) using a custom isolation procedure. Total RNA from each plate well was transferred to a preamplification plate. Fluidigm's 96.96 Dynamic ArrayTM (Fluidigm, Amsterdam, the Netherlands) technology was used for gene expression analyses by quantitative reverse transcription polymerase chain reaction (qRT-PCR, performed by Quintiles/Expression Analysis, Durham, NC)89. Standard TaqManTM Assays (Applied Biosystems/ThermoFisher Scientific, Foster City, CA) were used to assess the expression of 93 genes selected based on their selectivity and sensitivity to important hepatic receptors known to be modulated by environmental chemicals; importance in human hepatocyte functionality; and hepatotoxicity. […]

Question: Which AC50 does the source give for `NS(=O)(=O)C(F)(F)C(F)(F)C(F)(F)C(F)(F)C(F)(F)C(F)(F)C(F)(F)C(F)(F)F` here?
Answer: 10 µM (active)

Question: How did the outcome turn out when `C1CC2OC2CC1C1CO1` (stereo not given) was run?
Answer: inactive

Question: How did the outcome turn out when `CCC(C)(CC)c1cc(NC(=O)c2c(OC)cccc2OC)on1` was run?
Answer: inactive

Question: How did the outcome turn out when `CCNc1nc(NC(C)C)nc(SC)n1` was run?
Answer: inactive

Question: How did the outcome turn out when `C=CC(N)=O` was run?
Answer: inactive

Question: How did the outcome turn out when `Nc1ccc(-c2ccc(N)cc2)cc1` was run?
Answer: inactive

Question: Which outcome does the source give for `O=C(O)C(F)(F)C(F)(F)C(F)(F)C(F)(F)C(F)(F)F` here?
Answer: inactive

Question: Which outcome does the source give for `Cc1ccccc1CO[C@@H]1C[C@@]2(C(C)C)CC[C@]1(C)O2` here?
Answer: inactive

Question: Which AC50 does the source give for `O=C(O)C(F)(F)C(F)(F)C(F)(F)C(F)(F)C(F)(F)C(F)(F)C(F)(F)C(F)(F)F` here?
Answer: 82 µM (active)

Question: Which outcome does the source give for `COS(=O)(=O)OC` here?
Answer: inactive

Question: Which outcome does the source give for `Cc1cccc([N+](=O)[O-])c1` here?
Answer: inactive

Question: With `ClC(Cl)=C(c1ccc(Cl)cc1)c1ccc(Cl)cc1` as the compound, how does the outcome read?
Answer: inactive

Question: Which outcome does the source give for `CCCN(CCC)N=O` here?
Answer: inactive

Question: How did the outcome turn out when `Cc1cc(O)ccc1Cl` was run?
Answer: inactive

Question: For `COc1ccc(O)c(C(C)(C)C)c1`, which outcome is on record?
Answer: inactive

Question: How did the outcome turn out when `CC(c1ccc(O)cc1)(c1ccc(O)cc1)c1ccc(O)cc1` was run?
Answer: inactive

Question: With `CC(C)(c1ccccc1)c1ccc(O)cc1` as the compound, how does the AC50 read?
Answer: 78.3 µM (active)

Question: `c1cc2ccc3cccc4ccc(c1)c2c34` was tested. Which outcome did it give?
Answer: inactive

Question: `ClC1=C(Cl)[C@]2(Cl)[C@@H]3[C@H]4C[C@H]([C@@H]5O[C@H]45)[C@@H]3[C@@]1(Cl)C2(Cl)Cl` was tested. Which AC50 did it give?
Answer: 50 µM (active)

Question: `O=C(N[C@H]1CN2CCC1CC2)c1cc2ccoc2cn1` was tested. Which outcome did it give?
Answer: inactive

Question: With `Clc1ccc(Cl)cc1` as the compound, how does the outcome read?
Answer: inactive

Question: With `Oc1ccc(Cl)cc1Cl` as the compound, how does the outcome read?
Answer: inactive

Question: `CN(C)CCO` was tested. Which outcome did it give?
Answer: inactive

Question: With `CCOP(=S)(OCC)SCSC(C)(C)C` as the compound, how does the outcome read?
Answer: inactive

Question: Which outcome does the source give for `CCCCCCCCOC(=O)c1ccccc1C(=O)OCCCCCCCC` here?
Answer: inactive

Question: Which outcome does the source give for `CCC(C)(c1ccc(O)cc1)c1ccc(O)cc1` here?
Answer: inactive

Question: Which outcome does the source give for `CCOC(=O)C(O)(c1ccc(Cl)cc1)c1ccc(Cl)cc1` here?
Answer: inactive

Question: How did the outcome turn out when `O=C(NC(=O)c1c(F)cccc1F)Nc1cc(Cl)c(OC(F)(F)C(F)F)c(Cl)c1` was run?
Answer: inactive

Question: How did the outcome turn out when `CC1=C2C[C@H]3[C@@H](CC=C4C[C@@H](O)CC[C@@]43C)[C@@H]2CC[C@]12O[C@@H]1C[C@H](C)CN[C@H]1[C@H]2C` was run?
Answer: inactive

Question: `Cc1ccc(O)c(C)c1` was tested. Which outcome did it give?
Answer: inactive

Question: `CCC(C)c1cc([N+](=O)[O-])cc([N+](=O)[O-])c1O` (stereo not given) was tested. Which AC50 did it give?
Answer: 1.58 µM (active)

Question: `O=C(NC(=O)c1cc(F)c(F)cc1Cl)Nc1cc(F)ccc1N1CCC(C(=O)O)CC1` was tested. Which outcome did it give?
Answer: inactive

Question: Which outcome does the source give for `CC#Cc1cc(C)nc(Nc2ccccc2)n1` here?
Answer: inactive

Question: `Cc1cccc(C)c1N` was tested. Which outcome did it give?
Answer: inactive

Question: For `CN(C)c1nc(=O)n(C2CCCCC2)c(=O)n1C`, which outcome is on record?
Answer: inactive

Question: Which AC50 does the source give for `Clc1ccc(C(c2ccccc2Cl)C(Cl)(Cl)Cl)cc1` (stereo not given) here?
Answer: 10.7 µM (active)

Question: Which outcome does the source give for `Oc1ccc(C(c2ccc(O)cc2)(C(F)(F)F)C(F)(F)F)cc1` here?
Answer: inactive

Question: With `CCCCCCCCCc1ccc(O)cc1` as the compound, how does the outcome read?
Answer: inactive

Question: `CCCCCCOC(=O)c1ccccc1C(=O)OCCCCCC` was tested. Which outcome did it give?
Answer: inactive

Question: With `Cc1ccccc1[N+](=O)[O-]` as the compound, how does the outcome read?
Answer: inactive
